Test results taken from PubChem BioAssay AID1952 (The Scripps Research Institute Molecular Screening Center, 2009).
Screen size: about 2,400 compounds; about 1,200 (50%) were called active. The set was probably picked from earlier hits. These entries were drawn from the full list. Unmarked numbers belong to inactive results. Cut-off read from the data, not from the text of the source: active = inhibition above about 24%; inactive = the rest.

Target: Neuropeptides B/W receptor type 1 (Homo sapiens) (UniProt P48145)
Sequence (P48145 whole entry, looked up): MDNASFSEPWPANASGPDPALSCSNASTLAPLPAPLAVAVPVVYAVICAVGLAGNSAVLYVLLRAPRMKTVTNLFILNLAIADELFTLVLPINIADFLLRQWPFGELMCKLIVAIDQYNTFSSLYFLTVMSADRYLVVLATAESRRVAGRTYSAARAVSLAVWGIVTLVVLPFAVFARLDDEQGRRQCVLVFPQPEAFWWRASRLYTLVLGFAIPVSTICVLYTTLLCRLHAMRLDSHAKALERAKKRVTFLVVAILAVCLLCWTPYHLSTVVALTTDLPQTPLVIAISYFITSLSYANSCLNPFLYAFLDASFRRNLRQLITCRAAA
Test: blockers of human NPBW1 receptor – cell-based, fluorescence, single concentration, confirmation (AID 1952);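 note: stimulated with the GPR7 agonist NPW; 0% = agonist plus vehicle and 100% = vehicle alone without agonist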
Conditions: GPR7-expressing cells, calcium fluorescence antagonist mode; at 4.4 µM; hits give high values

| Compound | inhibition |
| --- | --- |
| CN(c1cccc(NC(=O)Nc2ccc(Cl)cc2)c1)S(C)(=O)=O | 31% (active) |
| C=CCNC(=O)COC(=O)c1ccccc1C(=O)N(C)C1CCCCC1 | -3.62% |
| COc1cc(OC)c(-n2cc(-c3ccc(Cl)cc3)[nH]c2=O)cc1Cl | 60.4% (active) |
| CCc1ccc(NC(=O)c2ccc(Cn3cc([N+](=O)[O-])cn3)cc2)cc1 | 29.5% (active) |
| Cc1ccc(NC2=C(Cl)C(=O)OC2OC(=O)c2ccccc2C)cc1 (stereo not given) | 4.37% |
| O=C(NCCCN1CCN(c2ccc(F)cc2)CC1)Nc1ccc([N+](=O)[O-])cc1 | 41.9% (active) |
| Cc1ccc(NC(=S)N(CCCN2CCC(C)CC2)Cc2ccco2)cc1 | 0.61% |
| COc1ccc(CS(=O)/C(Cl)=C(/Cl)C(=O)Nc2ccc(OC)nc2)cc1 (stereo not given) | 63.6% (active) |
| Cc1ccc2[nH]cc(CCNC(=O)c3ccc([N+](=O)[O-])cc3)c2c1 | 40.7% (active) |
| O=C(Nc1ccc2c(c1)OCO2)C1CC(c2c(F)cccc2Cl)=NO1 (stereo not given) | 8.85% |
| Cc1ccc(SCc2cc(=O)[nH]c(N3CCCCC3)n2)cc1 | -9.2% |
| CS(=O)(=O)N(CC(O)Cn1c2ccccc2c2ccccc21)c1cccc2ccccc12 (stereo not given) | 45% (active) |
| S=C(NCCc1ccccc1)Nc1ccccc1 | 1.82% |
| O=C(NC(=O)c1ccccc1)Nc1ccccc1O | 12.2% |
| COc1ccc(OC)c(C(c2nnnn2C(C)(C)C)N2CCc3ccccc3C2)c1 (stereo not given) | 5.35% |
| Cc1ccc(CNC(=O)C2CCN(S(=O)(=O)c3ccc4nc5c(c(C(=O)O)c4c3)CC(C)CC5)CC2)cc1 (stereo not given) | 16.8% |
| COc1cc(NC(=O)CN2C(=O)NC(C)(c3ccc(OC(F)F)cc3)C2=O)cc(OC)c1OC (stereo not given) | 23.2% |
| CN(C)CCCN(C(=O)c1ccc(S(=O)(=O)N2CCCc3ccccc32)cc1)c1nc2ccc(F)cc2s1 | 73% (active) |
| CC(=O)Nc1ccc(S(=O)(=O)N(C)CC(=O)NCCC2=CCCCC2)cc1 | -0.53% |
| CCCCCCCCCCOC(=O)Cn1c(COc2cccc(OC)c2)[n+](C)c2ccccc21 | 78.9% (active) |
| CCSc1nsc(NC(=O)Nc2cccc(C(C)=O)c2)n1 | 43.7% (active) |
| O=[N+]([O-])/C=C/c1ccc2c(ccn2Cc2ccccc2)c1 | 92.4% (active) |
| O=C(CSCc1ccc([N+](=O)[O-])cc1)NCCSCc1ccccc1 | 35.4% (active) |
| CS(=O)(=O)N(Cc1ccc(Cl)cc1)c1ccc(C(=O)NCCSCc2ccco2)cc1 | 32.3% (active) |
| Cc1ccc(NC(=O)CN2CCC3(O)CCCCC3C2c2ccc3c(c2)OCO3)c(C)c1 (stereo not given) | 19.6% |
